Consider 38 compounds from PubChem BioAssay (NCI).

About 79,000 compounds went through this panel and 15% of them were active in at least one assay; those are over-represented in the sample as a whole. Values without a mark were called inactive. Calls of active or inactive are those of the source. Cut-off read from the data, not from the text of the source: active = growth inhibition above about 70%; inactive = the rest.

Assay [1] can be described thus: NCI Yeast Anticancer Drug Screen. Data for the rad50 strain (AID 155).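 Note: 0% = growth of vehicle-only cultures of the same strain.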 To be noted: S. cerevisiae rad50 strain growth inhibition; at 50.0 µM; stronger effect = higher value. In a few lines:
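Cells are treated with compound, grown, and their growth is then scored against vehicle-only cultures of the same repair-deficient yeast strain.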

Assay [2] is described as follows: NCI Yeast Anticancer Drug Screen. Data for the mec2-1 strain (AID 157). To be noted: S. cerevisiae mec2-1 strain, at 50.0 µM, stronger effect = higher value. In a few lines:
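mec2-1 yeast strain, carrying an alteration in DNA damage repair or cell cycle control, was exposed to compounds; growth inhibition was measured relative to vehicle-treated controls.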

Assay [3] is described as follows: NCI Yeast Anticancer Drug Screen. Data for the sgs1 mgt1 strain (AID 161).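 Note: 0% = growth of cultures given vehicle only.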 The following applies: S. cerevisiae sgs1 mgt1 strain, at 50.0 µM, stronger effect = higher value. A digest of the protocol:
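Percent growth inhibition was derived by comparing compound-exposed mutant yeast with vehicle-exposed cultures. The strain carries alterations in DNA damage repair.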

A short description of assay [4]: NCI Yeast Anticancer Drug Screen. Data for the cln2 rad14 strain (AID 165).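 Note: 0% = growth equal to vehicle treated cultures.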 To be noted: S. cerevisiae cln2 rad14 strain, at 50.0 µM, stronger effect = higher value. In a few lines: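 Yeast carrying cln2 and rad14 alterations (cell cycle control and DNA damage repair) were exposed to compounds. Growth inhibition was measured against vehicle-treated controls.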
Assay [5] can be described thus: NCI Yeast Anticancer Drug Screen. Data for the bub3 strain (AID 167). To be noted: S. cerevisiae bub3 mutant strain, at 50.0 µM, stronger effect = higher value. A digest of the protocol: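 Part of a panel of yeast mutants defective in DNA damage repair or cell cycle regulation. Each strain is grown with compound, and inhibition is calculated relative to solvent-treated cultures.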

Assay [6] is described as follows: NCI Yeast Anticancer Drug Screen. Data for the mlh1 rad18 strain (AID 175). The following applies: S. cerevisiae mlh1 rad18 strain growth inhibition; at 50.0 µM; stronger effect = higher value. A digest of the protocol: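 Growth inhibition of the yeast strain was measured after compound exposure and expressed relative to vehicle-treated controls. The strain carries defined defects in DNA damage repair.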

Consider `COc1cccc2c1[C@]1(O)C(O)CCCC21` (stereo partly drawn), for which the growth inhibition was -43.6% in assay [1]; -6.6% in assay [2]; -60.6% in assay [3]; 5.95% in assay [4]; -31.9% in assay [5]; -35.7% in assay [6].

For the compound `NC(N)=NC(CC(=O)O)c1ccccc1` (stereo not drawn), the growth inhibition was -1.15% in assay [1]; -20% in assay [2]; -26.4% in assay [3]; -26.2% in assay [4]; -46.4% in assay [5]; 10.2% in assay [6].

With `CC(=O)OC(C)(C)c1ccc2c(c1)C(=O)C[C@@H]1[C@](C)(C#N)CCC[C@]21C`, the growth inhibition in assay [1] was 46.6%; in assay [2], 0.3%; in assay [3], -2.75%; in assay [4] it was -5.35%; in assay [5], 52.1%; in assay [6], 35.5%.

Regarding `CCOC(=O)C(Cl)(NC(=O)NC(Cl)(C(=O)OCC)C(F)(F)F)C(F)(F)F` (stereo not drawn), the growth inhibition in assay [1] is 3.8%; in assay [2] it was 23.8%; in assay [3] it was -0.85%; in assay [4] it was -1.75%; in assay [5] it was 3.2%; in assay [6], 6.65%.

For `Oc1ccc2c(c1)OCC(O)(c1ccccc1O)C2` (stereo not drawn), the growth inhibition in assay [1] was 23.8%; in assay [2], -1.95%; in assay [3], 6.3%; in assay [4] it was 7.95%; in assay [5], 23.2%; in assay [6], 15.3%.

Take `CCC(C)C(=O)OCC1(c2ccc(C)cc2OC(=O)C(C)C)CO1` (stereo not drawn): the growth inhibition is 15.7% in assay [1]; -2.45% in assay [2]; 19.2% in assay [3]; -1% in assay [4]; -6% in assay [5]; 12.2% in assay [6].

Take `CC(C)c1ccccc1OC(=O)NC1CCCCC1`: the growth inhibition in assay [1] is 1.9%; in assay [2], 20.7%; in assay [3], 7.25%; in assay [4], 0.15%; in assay [5], 14.7%; in assay [6], 3.95%.

For the compound `O/N=C1/C2C=CC(C2)C1Cl` (stereo not drawn), the growth inhibition in assay [1] is 1.35%; in assay [2] it was -5.75%; in assay [3] it was 11.7%; in assay [4] it was 13.7%; in assay [5] it was -10.1%; in assay [6] it was -16.9%.

Regarding `COc1ccc(CCN2C(CC(=O)c3ccccc3)CCCC2CC(=O)c2ccccc2)cc1OC` (stereo not drawn), the growth inhibition is -8.05% in assay [1]; -10.4% in assay [2]; -0.9% in assay [3]; -0.2% in assay [4]; 0.65% in assay [5]; -2.75% in assay [6].

On to `COC(=O)C(=O)C(C(C)=O)C(=O)C(=O)Nc1ccc(C)cc1C` (stereo not drawn), for which the growth inhibition in assay [1] was 19.1%; in assay [2] it was 14.1%; in assay [3] it was 1.95%; in assay [4], 15.2%; in assay [5], 26.1%; in assay [6], 17.9%.

Regarding `CCN(CC)CC1(C)NN=C2C(n3cccc3)=CC=CN21` (stereo not drawn), the growth inhibition in assay [1] is -3.7%; in assay [2] it was 11.7%; in assay [3], -3.4%; in assay [4] it was -20.6%; in assay [5], -4.2%; in assay [6], -4.9%.

Turning to `O=C(O)c1cc(Cc2ccc(I)c(C(=O)O)c2)ccc1I`, the growth inhibition is 20.9% in assay [1]; 2.5% in assay [2]; 32.9% in assay [3]; 29% in assay [4]; -5.75% in assay [5]; 40.5% in assay [6].

Turning to `CS(=O)(=O)OCC1OC(n2ccc(NC(=O)c3ccccc3)nc2=O)CC1OS(C)(=O)=O` (stereo not drawn), the growth inhibition in assay [1] was 0.5%; in assay [2], -16.9%; in assay [3], -5.8%; in assay [4], -11.7%; in assay [5], -14.8%; in assay [6] it was -4%.

For the compound `COc1ccccc1NC(=O)CC(=O)n1nc(C)c(N=Nc2ccccc2F)c1C`, the growth inhibition was -41.6% in assay [1]; 1.45% in assay [2]; -28.2% in assay [3]; 6.8% in assay [4]; -31.9% in assay [5]; -30.3% in assay [6].

`O=S1(=O)CCCCC1C(O)(c1ccccc1)c1ccccc1` (stereo not drawn): the growth inhibition in assay [1] was 96% (active); in assay [2], 94.2% (active); in assay [3], 91.2% (active); in assay [4], 95.5% (active); in assay [5] it was 95.8% (active); in assay [6], 96% (active).

For `CCOC(=O)/C=C/C(=O)N1CCN(C(=O)/C=C/C(=O)OCC)C(C)C1` (stereo not drawn), the growth inhibition in assay [1] is -3.3%; in assay [2], -40.8%; in assay [3], -6.7%; in assay [4], 4.25%; in assay [5], -41.5%; in assay [6] it was -15.9%.

For the compound `CCCc1c(C(=O)O)c(-c2cccc3ccccc23)c(CCC)c2c1-c1cccc3cccc-2c13`, the growth inhibition in assay [1] was 54.5%; in assay [2], 35%; in assay [3], 76% (active); in assay [4], 71.2% (active); in assay [5], 30.2%; in assay [6] it was 73.5% (active).

As for `C=C(c1ccccc1)C1(O)CCCCC1N(C)C` (stereo not drawn), the growth inhibition is -24.4% in assay [1]; -13.8% in assay [2]; 0.7% in assay [3]; -12.3% in assay [4]; 10.9% in assay [5]; 12.4% in assay [6].

Take `CC1CCC(C(C)C)C(OC2(c3ccccc3)OC(=O)c3ccccc32)C1` (stereo not drawn): the growth inhibition was 23.7% in assay [1]; -5.7% in assay [2]; 15.4% in assay [3]; 8.55% in assay [4]; 8.65% in assay [5]; 16.4% in assay [6].

As for `COc1cc2c(cc1OC)C1=C(/C=C\C(C)=O)CCN1CC2`, the growth inhibition was -6.9% in assay [1]; 20.9% in assay [2]; -4.45% in assay [3]; -8.65% in assay [4]; 0.1% in assay [5]; 5.55% in assay [6].

Regarding `CCCCCCCCCCCCCCCc1c(NC(C)(CC(C)(C)O)[P+](=O)O)c(=O)n(C)n1C` (stereo not drawn), the growth inhibition in assay [1] is -52.2%; in assay [2] it was -31.1%; in assay [3], -30.9%; in assay [4], -25.2%; in assay [5], -33.8%; in assay [6], -33.4%.

For `CCCCCCCCCCS(C)(=O)=O`, the growth inhibition is -19.4% in assay [1]; -3.95% in assay [2]; -7.25% in assay [3]; -16.4% in assay [4]; -24.9% in assay [5]; -24.6% in assay [6].

Turning to `Cc1ccc(OC/C=N\N=C(N)N)cc1C`, the growth inhibition was -7.9% in assay [1]; 16.4% in assay [2]; 41.3% in assay [3]; -6% in assay [4]; 8.3% in assay [5]; 17.1% in assay [6].

Regarding `CC1(C)OC2C3COc4nc5c(N)ncnc5n4C(O3)C2O1` (stereo not drawn), the growth inhibition in assay [1] was -6%; in assay [2], -5.2%; in assay [3], -8.85%; in assay [4] it was -5.05%; in assay [5], -8.1%; in assay [6] it was -9.9%.

`CCCCCCCCCCCCCCO`: the growth inhibition in assay [1] was 21.9%; in assay [2], -22.8%; in assay [3], -19.7%; in assay [4], -54.8%; in assay [5], 1.3%; in assay [6], 16.9%.

For the compound `COC(=O)CC(c1ccc(OC)cc1)C(CC(=O)OC)c1ccc(OC)cc1` (stereo not drawn), the growth inhibition in assay [1] was -19.2%; in assay [2], -29.8%; in assay [3] it was 13.9%; in assay [4], 15.8%; in assay [5], 25.9%; in assay [6], -20.1%.

Turning to `CO[C@@H]1[C@@H](OC2OC(C)C(OC3CC(C)(O)C(OC(=O)CC(C)C)C(C)O3)C(N(C)C)C2O)[C@@H](CC=O)C[C@@H](C)C(=O)/C=C/C2O[C@H]2C[C@@H](C)OC(=O)C[C@H]1OC(C)=O` (stereo partly drawn), the growth inhibition was 4.1% in assay [1]; -22.6% in assay [2]; 4.75% in assay [3]; 8.95% in assay [4]; -14.3% in assay [5]; 17.3% in assay [6].

With `Cc1cccc(SC(=O)Nc2cc([N+](=O)[O-])ccc2Cl)c1`, the growth inhibition is 6.9% in assay [1]; 4.4% in assay [2]; 11.6% in assay [3]; 10.6% in assay [4]; 17.6% in assay [5]; 20.5% in assay [6].

For `S=C(SNC1CCCCC1)SNC1CCCCC1`, the growth inhibition was -65.5% in assay [1]; -14.2% in assay [2]; 4.25% in assay [3]; -13.4% in assay [4]; 9.35% in assay [5]; 6.25% in assay [6].

On to `CCc1cccc(CC)c1NC(=S)NN`, for which the growth inhibition is 17.4% in assay [1]; 15.3% in assay [2]; 41.9% in assay [3]; -6% in assay [4]; 24.2% in assay [5]; 5.55% in assay [6].

Regarding `N#CNC(=NCCO)NCCO`, the growth inhibition was 25.8% in assay [1]; 7.3% in assay [2]; -2.25% in assay [3]; 11.3% in assay [4]; -0.35% in assay [5]; 26.6% in assay [6].

Consider `O=C1C2=C(OCO2)C(=O)C2=C1OCO2`, for which the growth inhibition in assay [1] is 2.65%; in assay [2] it was 20.8%; in assay [3], 21.1%; in assay [4] it was 3.7%; in assay [5] it was 9.95%; in assay [6] it was 3.2%.

As for `O=C(CSc1nnc(Cc2ccccc2)o1)Nc1ccc([N+](=O)[O-])cc1`, the growth inhibition was 11.2% in assay [1]; 15.1% in assay [2]; 5.65% in assay [3]; 10.5% in assay [4]; 19% in assay [5]; -7.15% in assay [6].

As for `Cc1ccc2c(c1)nc(-c1ccccn1)n2CCc1ccncc1`, the growth inhibition in assay [1] is 62.5%; in assay [2], 34.1%; in assay [3] it was 77% (active); in assay [4], 90.3% (active); in assay [5] it was 92.7% (active); in assay [6] it was 53.8%.

Turning to `OC(c1ccccc1)C1(O)CCCCC1` (stereo not drawn), the growth inhibition in assay [1] is -10.8%; in assay [2], -5.25%; in assay [3], -1.7%; in assay [4], -52.5%; in assay [5], -17.1%; in assay [6] it was 9.75%.

In the case of `S=C(NCc1ccc(Cl)cc1Cl)Nc1ccccc1`, the growth inhibition is 23.1% in assay [1]; 73% (active) in assay [2]; 75.8% (active) in assay [3]; -1.8% in assay [4]; 64.7% in assay [5]; 72.5% (active) in assay [6].

As for `CCOC(=O)CCCCCCCCCC[N+](CC)(CC)CC(=O)c1ccc(NC(C)=O)cc1`, the growth inhibition in assay [1] is -1.05%; in assay [2], -2.35%; in assay [3], 3.5%; in assay [4], 12.3%; in assay [5] it was 16.8%; in assay [6], -0.1%.

As to `CCN(CC)c1cccc(C(=O)OCCNCC(C)C)c1`, the growth inhibition in assay [1] was -9.7%; in assay [2], 0.85%; in assay [3], 5.05%; in assay [4], -39.7%; in assay [5] it was 49.1%; in assay [6] it was 10.8%.
